High-throughput results from PubChem BioAssay.
Rows were chosen to be rich in hits. Some 8.7% of all compounds tested hit in one or more screens of this group.
12-LOX inh: inhibitors of human 12S-lipoxygenase ALOX12; P18054; purified 12hLO, xylenol orange hydroperoxide absorbance; Potency, µM (titrated, usually from 108 µM), most hits filed as inhibitors; 580,000 tested, 1.1% active; AID 1671190
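Purified human 12hLO at 150 nM in 25 mM Hepes, 0.01% Triton X-100, pH 7.0, preincubated 15 min at room temperature with compound. Reaction started with 40 uM arachidonic acid, 30 min at room temperature. Hydroperoxide measured by Fe-xylenol orange, 573/405 nm absorbance ratio.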
HP1b binding inh: HP1-beta chromodomain-methylated histone interaction inhibition | 390,000 tested, 0.56% active | P83916 | Potency, µM (titrated, usually from 114 µM), usual class: inhibitors | AlphaScreen HP1-beta / biotin-H3K9me3 peptide binding; note: nearly all actives have a fitted effect of over 70% in size
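AlphaScreen: HP1-beta (50 nM) preformed 30 min with biotin-H3(1-18)K9me3 peptide (50 nM) in PBS pH 7.4, 0.01% Tween-20. Compound added for 30 min at RT, then streptavidin donor/nickel chelate acceptor beads (10 ug/mL) for 30 min.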
Sfp inh: blocks B. subtilis Sfp PPTase activity | AID 1490 | 310,000 tested, 3.5% active | Biochemical Sfp PPTase activity, qHTS | Q9F4F7 | Potency, µM, most hits filed as inhibitors;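 note: the enzyme is Sfp with the accession as filed and its product quenches rhodamine fluorescence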
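Reaction rates are the 30-min fluorescence difference (ex 525, em 598 nm) in wells containing 15 nM Sfp, 5 uM rhodamine-CoA and 12.5 uM BHQ-2-YbbR at pH 7.6 with 10 mM MgCl2.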
BAZ2B inh: inhibitors of human BAZ2B bromodomain; Q9UIF8; AlphaScreen BAZ2B-H3K14Ac peptide displacement; Potency, µM (doses to about 114 µM), actives largely listed as inhibitors; 360,000 tested, 4.4% active; AID 504333; note: nearly all actives have a fitted effect of over 60% in size
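In this displacement format the biotinylated H3(5-23) peptide acetylated at Lys14 serves as ligand at 50 nM, with BAZ2B at 50 nM in PBS pH 7.4 containing 0.01% Tween-20. Donor and acceptor beads are 10 ug/mL final.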
G9a block: inhibitors of human histone lysine methyltransferase G9a; Q96KQ7; Potency, µM (titrated, usually from 102 µM), actives largely listed as inhibitors; AID 504332; 350,000 tested, 8.8% active; G9a H3K9 monomethylation, AlphaScreen, 2 h; note: nearly all actives have a fitted effect of over 75% in size
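Compounds were preincubated with 20 nM G9a for 15 min, after which biotinylated H3K9 peptide (500 nM) and SAM (20 uM) started a 2 h room-temperature reaction. Monomethylated product was quantified by antibody-based AlphaScreen chemiluminescence.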
JMJD2A Tudor: JMJD2A Tudor domain (human) inhibition | O75164 | AlphaScreen JMJD2A-Tudor / H3K4me3 peptide binding | Potency, µM (titrated, usually from 114 µM), usual class: inhibitors | 390,000 tested, 4.4% active | AID 504339; note: nearly all actives have a fitted effect of over 50% in size
Target sequence (O75164 whole entry, looked up, the tested form may be a part): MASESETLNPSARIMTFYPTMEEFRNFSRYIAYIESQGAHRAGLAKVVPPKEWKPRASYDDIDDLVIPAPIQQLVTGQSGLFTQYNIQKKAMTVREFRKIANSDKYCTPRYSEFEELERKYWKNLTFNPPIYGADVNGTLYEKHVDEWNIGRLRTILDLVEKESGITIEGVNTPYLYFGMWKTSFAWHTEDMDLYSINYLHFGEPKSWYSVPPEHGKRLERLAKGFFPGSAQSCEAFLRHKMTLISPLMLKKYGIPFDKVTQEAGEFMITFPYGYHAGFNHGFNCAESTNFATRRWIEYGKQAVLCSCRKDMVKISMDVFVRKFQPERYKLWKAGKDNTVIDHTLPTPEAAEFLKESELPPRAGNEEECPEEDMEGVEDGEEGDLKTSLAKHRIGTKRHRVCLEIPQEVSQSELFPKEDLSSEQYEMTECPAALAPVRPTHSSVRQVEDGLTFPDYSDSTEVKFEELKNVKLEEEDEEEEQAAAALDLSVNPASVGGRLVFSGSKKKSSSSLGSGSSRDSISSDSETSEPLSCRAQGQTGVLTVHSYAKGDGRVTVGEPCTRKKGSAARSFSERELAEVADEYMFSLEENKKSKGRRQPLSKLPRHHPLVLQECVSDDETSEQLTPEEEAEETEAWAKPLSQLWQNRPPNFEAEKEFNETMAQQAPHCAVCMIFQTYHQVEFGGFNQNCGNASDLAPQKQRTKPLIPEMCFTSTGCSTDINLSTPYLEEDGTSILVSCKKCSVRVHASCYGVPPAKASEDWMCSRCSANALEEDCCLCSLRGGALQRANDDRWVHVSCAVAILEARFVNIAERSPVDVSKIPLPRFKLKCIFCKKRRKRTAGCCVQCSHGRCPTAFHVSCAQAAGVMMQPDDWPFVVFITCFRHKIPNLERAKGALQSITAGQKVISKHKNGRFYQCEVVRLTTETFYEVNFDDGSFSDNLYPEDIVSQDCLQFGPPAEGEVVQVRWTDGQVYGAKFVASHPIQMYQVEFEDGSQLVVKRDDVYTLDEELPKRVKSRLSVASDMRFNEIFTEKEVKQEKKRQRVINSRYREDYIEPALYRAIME
Large screens that a line does not name were inactive. Calls come from the whole dose curve; as a rule, active = well fitted curve in the direction sought with a large enough effect; inconclusive = small, poorly fitted or top-dose-only effect, or another doubt; inactive = no such curve, though single readings can be large; an effect the other way counts as inactive or inconclusive.

CC(C)CN(CC(C)C)C[C@H]1O[C@H](Cc2cc(COc3ccccc3)on2)CC[C@@H]1O	none (no result: HP1b binding inh, Sfp inh, BAZ2B inh, G9a block, JMJD2A Tudor)
Cc1c(CC(=O)NCCCn2ccnc2)c(=O)oc2c(C)c(O)ccc12	none (no result: HP1b binding inh, Sfp inh, BAZ2B inh, G9a block, JMJD2A Tudor)
Cc1c(NC(=O)c2cc(-c3ccc(O)cc3)on2)c(=O)n(-c2ccccc2)n1C	none
N=C1c2ccccc2CN1NC(=O)COc1ccc(Cl)cc1	G9a block 35µM
CN(Cc1cccnc1)c1nc2c(c(=O)[nH]1)CCN(Cc1ccc3cc[nH]c3c1)CC2	none (no result: HP1b binding inh, Sfp inh, BAZ2B inh, G9a block, JMJD2A Tudor)
CC(=O)N1N=C(c2ccco2)CC1c1cccs1 (stereo unspecified)	Sfp inh inconclusive, G9a block inconclusive
C=CCc1ccc(OCCOCCNCCOC)c(OC)c1	none
CCOc1ccccc1-n1c(SCC(N)=O)nnc1-c1cccnc1	G9a block inconclusive
Cc1nc(SCC(=O)NC(C)C(C)C)n(C2CCCC2)c1C (stereo unspecified)	none (no result: HP1b binding inh, Sfp inh, BAZ2B inh, G9a block, JMJD2A Tudor)
COC(=O)[C@H](CC(C)C)N(Cc1cn(CC2CCCCC2)nn1)S(=O)(=O)c1ccccc1Br	12-LOX inh 5.6µM (no result: HP1b binding inh, Sfp inh, BAZ2B inh, G9a block, JMJD2A Tudor)
CCOC(=O)c1ccc(S(=O)(=O)N2CCC(C(=O)NCCc3ccccn3)CC2)cc1	none (no result: HP1b binding inh, Sfp inh, BAZ2B inh, G9a block, JMJD2A Tudor)
N#CC1(NC(=O)COC(=O)c2cc(O)c3ccccc3c2O)CCCCC1	HP1b binding inh inconclusive, BAZ2B inh 50µM, G9a block 4.5µM, JMJD2A Tudor 25µM (no result: 12-LOX inh, Sfp inh)
C=CCn1c(=O)c2ccccc2n2c(SCC(=O)c3ccccc3)nnc12	G9a block 22µM
CCOC(=O)c1c(-c2ccccc2)csc1NC(=O)/C(C#N)=C\c1ccc(O)c(OC)c1	HP1b binding inh inconclusive, JMJD2A Tudor 28µM (no result: Sfp inh, BAZ2B inh, G9a block)
CC(=O)c1cccc(OCC(O)CNCCOc2ccc(C)cc2)c1 (stereo unspecified)	12-LOX inh inconclusive, BAZ2B inh 50µM, G9a block 40µM, JMJD2A Tudor 4µM
CC(C)NC(=O)Nc1c(NC2CCCC2)c2ccccc2oc1=O	none (no result: HP1b binding inh, Sfp inh, BAZ2B inh, G9a block, JMJD2A Tudor)
CC1CCc2c(sc(N)c2C(N)=O)C1 (stereo unspecified)	12-LOX inh inconclusive, G9a block inconclusive, JMJD2A Tudor inconclusive
CC(Oc1ccccc1)C(=O)NC1=NCCS1 (stereo unspecified)	12-LOX inh inconclusive, G9a block inconclusive, JMJD2A Tudor 32µM
CC(C)(C)c1ccc(C(=O)NCC(c2cccnc2)N2CCc3ccccc3C2)cc1 (stereo unspecified)	HP1b binding inh inconclusive, BAZ2B inh 3.2µM, G9a block inconclusive, JMJD2A Tudor inconclusive (no result: Sfp inh)
O=c1oc(-c2ccc(O)c(O)c2)cc2cc(O)cc(O)c12	12-LOX inh 2.5µM, JMJD2A Tudor inconclusive (no result: Sfp inh, BAZ2B inh, G9a block)
Fc1ccc(C2Cn3nnc(-c4nc(-c5cccc(F)c5)no4)c3CO2)cc1 (stereo unspecified)	none (no result: HP1b binding inh, Sfp inh, BAZ2B inh, G9a block, JMJD2A Tudor)
CCN(CC)C(=O)Oc1ccc(Cl)c2cccnc12	none
CN(C)CCNC(=O)c1ccccc1-c1ccccc1	none
Cc1ccc(C)c(-n2[nH]c3c4c(ccc3c2=O)C(=O)c2ccccc2C4=O)c1	HP1b binding inh 50µM, BAZ2B inh 45µM, JMJD2A Tudor inconclusive
CCC(C)NC(=O)NC(=O)CSc1nnc(-c2ccccc2F)n1C1CC1 (stereo unspecified)	G9a block 35µM
Cc1ccc(CNC(=O)c2cn(C3CCCC3)c(=O)c3c2c2ccccc2n3C)o1	Sfp inh 1.41µM, BAZ2B inh 56.2µM, G9a block 11.2µM (no result: 12-LOX inh, HP1b binding inh, JMJD2A Tudor)
NC(CSCSCC(N)C(=O)O)C(=O)O (stereo unspecified)	none (no result: 12-LOX inh, HP1b binding inh, BAZ2B inh, G9a block, JMJD2A Tudor)
Cn1c(=O)[nH]c(=O)c2c1nc(SCCN1CCCCC1)n2Cc1ccccc1	none
COc1ccc(CC2(C)OC(c3ccc([N+](=O)[O-])cc3)=NN2C(C)=O)cc1 (stereo unspecified)	HP1b binding inh inconclusive, BAZ2B inh inconclusive, G9a block 11.2µM, JMJD2A Tudor inconclusive
CC(C)(C)c1nnc([C@H]2CCN(C(=O)CCC(=O)O)C2)o1	none (no result: HP1b binding inh, Sfp inh, BAZ2B inh, G9a block, JMJD2A Tudor)
CCCCCc1cc(=O)oc2c(C(CCN3CCCC3)c3ccc(N(C)C)cc3)c(OC)cc(OC)c12 (stereo unspecified)	HP1b binding inh inconclusive, Sfp inh 79.4µM, BAZ2B inh 8.91µM, G9a block inconclusive, JMJD2A Tudor 11.2µM
